This passage reports growth results from PubChem BioAssay (NCI).

Among the test systems are HCT-15 colon; HT29 colon; SNB-75 CNS; SNB-19 CNS; U251 CNS; PC-3 prostate; UACC-62 melanoma; LOX IMVI melanoma; SK-MEL-28 melanoma.
What all share (assay): NCI-60 one-dose screen, 48 h (100 = growth as untreated, 0 = no growth, -100 = all killed)
Settings in all cases: 10 µM unless noted

The structures appear in SMILES notation. The panel holds about 83,000 compounds, 20% with a hit somewhere; the sample as a whole holds those more often.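 Cell lines were cultured in 96-well plates, exposed to a single compound concentration, and assessed for percent growth 48 hours later.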 Unmarked numbers belong to inactive results. The source made the active and inactive calls. Rule for the calls: active = growth percent below 10; inactive = the rest.

For `OCc1ccc(N2CCc3cccc(F)c3C2)cc1Cl`, the growth with HCT-15 colon was 88.9% [0.1 µM]; in the assay on HT29 colon it was 16.2% [0.1 µM]; with SNB-75 CNS it was 108% [0.1 µM]; in the assay on SNB-19 CNS, 85.2% [0.1 µM]; in the assay with U251 CNS it was 53.5% [0.1 µM]; with PC-3 prostate it was 89.1% [0.1 µM]. Moreover, the values for the growth in the assay with UACC-62 melanoma, with LOX IMVI melanoma and in the assay on SK-MEL-28 melanoma were -11.2% [0.1 µM] (active), 105% [0.1 µM] and 113% [0.1 µM], respectively.

For `NNCCc1ccc(NC(=O)CCCc2ccc(/C=C/C(=O)NO)cc2)cc1`, the growth is 80.1% with HCT-15 colon; 66.4% with HT29 colon; 53% in the assay on SNB-75 CNS; 58.5% in the assay with SNB-19 CNS; 22.1% with U251 CNS; 53.9% in the assay with PC-3 prostate. For the same compound, the growth in the assay on UACC-62 melanoma was 43%; with LOX IMVI melanoma it was 44%; in the assay on SK-MEL-28 melanoma it was 73.2%.

On to `CNC(=O)c1cc(Oc2ccc(NC(=O)Nc3ccc(Cl)c(OC(F)(F)F)c3)c(F)c2)ccn1`, for which the growth in the assay with HCT-15 colon was 28.8%; in the assay with HT29 colon, 14%; in the assay on SNB-75 CNS, 83%; with SNB-19 CNS, 30.3%; in the assay with U251 CNS, 32.3%; with PC-3 prostate, 22.1%. For the same compound, the growth is 5.13% (active) in the assay on UACC-62 melanoma, 17.2% with LOX IMVI melanoma and 13.7% in the assay with SK-MEL-28 melanoma.

On to `Cc1ccc(NC(=O)C2CCC(CN3CCN(C)CC3)CC2)cc1Nc1nccc(-c2cccnc2)n1` (stereo unspecified), for which the growth with HCT-15 colon is 95.2%; with HT29 colon, 100%; with SNB-75 CNS it was 77.6%; in the assay on SNB-19 CNS it was 100%; with U251 CNS, 95%; in the assay on PC-3 prostate, 103%. Moreover, the growth in the assay with UACC-62 melanoma was 103%; in the assay with LOX IMVI melanoma, 90.8%; in the assay with SK-MEL-28 melanoma it was 99.7%.

As for `CCOc1cc2ncc(C#N)c(Nc3ccc(OCc4cccc(F)c4)c(Cl)c3)c2cc1NC(=O)CC1CCSS1` (stereo unspecified), the growth in the assay on HCT-15 colon is 66.4%; in the assay on HT29 colon it was 17.6%; in the assay with SNB-75 CNS it was 102%; in the assay with SNB-19 CNS, 81.5%; with U251 CNS, 55.9%; in the assay on PC-3 prostate it was -42.7% (active). Besides, the growth in the assay on UACC-62 melanoma is 71.6%; in the assay on LOX IMVI melanoma, -35.3% (active); in the assay with SK-MEL-28 melanoma it was 34.9%.

On to `Cc1ccc2oc(=O)cc(C3c4ccc([nH]4)C(c4cc(=O)oc5ccc(C)cc45)c4ccc([nH]4)C(c4cc(=O)oc5ccc(C)cc45)c4ccc([nH]4)C(c4cc(=O)oc5ccc(C)cc45)c4ccc3[nH]4)c2c1` (stereo unspecified), for which the growth was -46.9% (active) in the assay on HCT-15 colon; -75.7% (active) in the assay with HT29 colon; -42% (active) with SNB-75 CNS; -29.6% (active) in the assay with SNB-19 CNS; -80.7% (active) in the assay with U251 CNS; -27.2% (active) with PC-3 prostate. For the same compound, the growth was -57% (active) in the assay with UACC-62 melanoma, -70.6% (active) in the assay on LOX IMVI melanoma and -53.2% (active) with SK-MEL-28 melanoma.

Turning to `CSc1ccc(-c2ccccc(=O)c2O)cc1`, the growth with HCT-15 colon is 26.9%; in the assay with HT29 colon, 25.7%; in the assay with SNB-75 CNS it was 34.6%; in the assay on SNB-19 CNS, 17.5%; in the assay with U251 CNS it was 9.54% (active); in the assay with PC-3 prostate, 30.9%. The values for the growth in the assay with UACC-62 melanoma, with LOX IMVI melanoma and in the assay with SK-MEL-28 melanoma were -23% (active), 9.8% (active) and 26.9%, respectively.

For `COc1cc2c(cc1-c1c(C)noc1C)ncc1nc(C3CCCCC3)n([C@H](C)COC(F)F)c12`, the growth in the assay on HCT-15 colon is 15.1%; in the assay with HT29 colon it was 19.3%; with SNB-75 CNS it was 41%; in the assay on SNB-19 CNS, 45.4%; in the assay with U251 CNS it was 45.7%; in the assay on PC-3 prostate, 35%. Besides, the growth in the assay on UACC-62 melanoma is 22.8%; in the assay on LOX IMVI melanoma, 11%; in the assay on SK-MEL-28 melanoma it was 49.9%.

In the case of `COc1ccc(/C=N/C2=C(C#N)C(c3ccc(N(C)C)cc3)c3ccc4ccccc4c3O2)cc1` (stereo unspecified), the growth was 38.7% with HCT-15 colon; 48.4% in the assay on HT29 colon; -7.87% (active) with SNB-75 CNS; 68% in the assay with SNB-19 CNS; 71.1% with U251 CNS; 52.5% in the assay on PC-3 prostate. The figures for the growth in the assay with UACC-62 melanoma, in the assay on LOX IMVI melanoma and in the assay with SK-MEL-28 melanoma were 48.3%, 37.3% and 74.4%, respectively.

With `FC(F)(F)c1[nH]ncc1-c1nc2ccc3n[nH]c(C#Cc4cccnc4)c3c2c2c1CCCC2`, the growth in the assay on HCT-15 colon was 36.1%; in the assay with HT29 colon, 32.5%; in the assay on SNB-75 CNS, -10.9% (active); in the assay with SNB-19 CNS, 59.9%; in the assay with U251 CNS, 54.7%; with PC-3 prostate, 47.1%. Also, the growth is 26.8% in the assay with UACC-62 melanoma, 33.6% in the assay with LOX IMVI melanoma and 32.4% with SK-MEL-28 melanoma.

Regarding `CCOC(=O)c1c(C)oc2ncnc(N3CCN(C(=O)COc4ccc(SC)cc4)CC3)c12`, the growth was 95.8% in the assay with HCT-15 colon; 95.3% in the assay with HT29 colon; 83% in the assay with SNB-75 CNS; 97.9% with SNB-19 CNS; 87.5% in the assay with U251 CNS; 82.2% in the assay on PC-3 prostate. Further, the figures for the growth in the assay on UACC-62 melanoma, in the assay with LOX IMVI melanoma and with SK-MEL-28 melanoma were 86.8%, 90.5% and 110%, respectively.

Turning to `CCCCN1CCCn2c1nc1c2c(=O)n(CCC)c(=O)n1CCC`, the growth in the assay on HCT-15 colon is 106%; with HT29 colon, 97.8%; in the assay on SNB-75 CNS, 74.2%; in the assay with SNB-19 CNS, 96.6%; with U251 CNS, 91.8%; with PC-3 prostate, 91.3%. For the same compound, the results for the growth in the assay with UACC-62 melanoma, in the assay with LOX IMVI melanoma and in the assay with SK-MEL-28 melanoma were 85.4%, 93.8% and 103%, respectively.

Turning to `N#CN1CC[C@H](C(=O)Nc2cc3cc(C(N)=O)ccc3cn2)C1`, the growth in the assay with HCT-15 colon is 3.81% (active); in the assay with HT29 colon, -31.2% (active); in the assay on SNB-75 CNS, -28.4% (active); in the assay with SNB-19 CNS, 7.87% (active); with U251 CNS, -2.5% (active); with PC-3 prostate, 2.76% (active). In addition, the growth in the assay on UACC-62 melanoma was -34.5% (active); in the assay on LOX IMVI melanoma it was 4.7% (active); in the assay with SK-MEL-28 melanoma it was -9.92% (active).

As for `COc1ccc(N=Nc2nccs2)c(O)c1`, the growth in the assay with HCT-15 colon was 25.4%; with HT29 colon it was 40.2%; in the assay with SNB-75 CNS, 81.9%; with SNB-19 CNS, 51.4%; with U251 CNS, 27.8%; in the assay on PC-3 prostate, 42.1%. Further, the growth in the assay with UACC-62 melanoma is 36.8%; with LOX IMVI melanoma, 11.5%; in the assay with SK-MEL-28 melanoma, 81.4%.
